# Shown are actives, neighbours in structure and some others; about 12% of the full set was active somewhere.
# G9a block: G9a (human) methyltransferase inhibition; Q96KQ7; G9a H3K9 monomethylation, AlphaScreen, 2 h; Potency, µM (top dose mostly 102 µM), inactives show at the highest dose activity, negative = inhibition, hits mostly inhibitors; 350,000 tested, 8.8% active; note: % is set by controls: 0 for no effect and ±100 for the full control effect; nearly all actives have a fitted effect of over 75% in size
#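 Methyltransferase reactions run at room temperature for 2 h (20 nM enzyme, 500 nM biotin-H3K9 peptide, 20 uM SAM) after a 15 min compound preincubation; product detected by AlphaScreen beads and anti-H3K9me1 antibody.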
# Sfp inh: blocks B. subtilis Sfp PPTase activity | Q9F4F7 | Potency, µM, for inactives: largest response in the series, negative = inhibition, hits mostly inhibitors | 310,000 tested, 3.5% active | Biochemical Sfp PPTase activity, qHTS;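 note: the enzyme is Sfp with the accession as filed and its product quenches rhodamine fluorescence; 0% = enzyme reaction without inhibitor and -100% = no enzyme wells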
#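 Compounds were incubated with enzyme (final 15 nM) for 15 min at room temperature before substrate addition started the reaction. Fluorescence at 525 nm excitation, 598 nm emission was recorded immediately and after 30 minutes.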
# HP1b chromo inh: blocks HP1-beta chromodomain binding to methylated histone tails; P83916; 390,000 tested, 0.56% active; AlphaScreen HP1-beta / biotin-H3K9me3 peptide binding; Potency, µM (top dose mostly 114 µM), for the others: at the top dose activity change, negative = inhibition, hits mostly inhibitors; note: nearly all actives have a fitted effect of over 70% in size
#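 HP1-beta protein (50 nM final) preincubated 30 min at room temperature with biotinylated H3(1-18)K9me3 peptide (50 nM) in PBS pH 7.4, 0.01% Tween-20, then compound added for 30 min. AlphaScreen streptavidin donor/nickel chelate acceptor beads (10 ug/mL final), 30 min dark, luminescence read.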
# BAZ2B inh: blocks human BAZ2B | AID 504333 | Q9UIF8 | Potency, µM (titrated, usually from 114 µM), for inactives: at the highest dose activity change, negative = inhibition, most hits filed as inhibitors | 360,000 tested, 4.4% active | AlphaScreen BAZ2B-H3K14Ac peptide displacement; note: % is set by controls: 0 for no effect and ±100 for the full control effect; nearly all actives have a fitted effect of over 60% in size
#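 Protein-peptide AlphaScreen: BAZ2B 50 nM, b-H3K14Ac 50 nM, 1x PBS pH 7.4 + 0.01% Tween-20. Preincubation 30 min RT; cpd 30 min RT (top 110 uM); beads 20 min RT, light-protected.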
# JMJD2A Tudor: inhibitors of human JMJD2A Tudor domain; Potency, µM (titrated, usually from 114 µM), for inactives: at the highest dose activity change, negative = inhibition, most hits filed as inhibitors; AlphaScreen JMJD2A-Tudor / H3K4me3 peptide binding; O75164; 390,000 tested, 4.4% active; note: % is set by controls: 0 for no effect and ±100 for the full control effect; nearly all actives have a fitted effect of over 50% in size
# Target sequence (O75164 whole entry, looked up, the tested form may be a part): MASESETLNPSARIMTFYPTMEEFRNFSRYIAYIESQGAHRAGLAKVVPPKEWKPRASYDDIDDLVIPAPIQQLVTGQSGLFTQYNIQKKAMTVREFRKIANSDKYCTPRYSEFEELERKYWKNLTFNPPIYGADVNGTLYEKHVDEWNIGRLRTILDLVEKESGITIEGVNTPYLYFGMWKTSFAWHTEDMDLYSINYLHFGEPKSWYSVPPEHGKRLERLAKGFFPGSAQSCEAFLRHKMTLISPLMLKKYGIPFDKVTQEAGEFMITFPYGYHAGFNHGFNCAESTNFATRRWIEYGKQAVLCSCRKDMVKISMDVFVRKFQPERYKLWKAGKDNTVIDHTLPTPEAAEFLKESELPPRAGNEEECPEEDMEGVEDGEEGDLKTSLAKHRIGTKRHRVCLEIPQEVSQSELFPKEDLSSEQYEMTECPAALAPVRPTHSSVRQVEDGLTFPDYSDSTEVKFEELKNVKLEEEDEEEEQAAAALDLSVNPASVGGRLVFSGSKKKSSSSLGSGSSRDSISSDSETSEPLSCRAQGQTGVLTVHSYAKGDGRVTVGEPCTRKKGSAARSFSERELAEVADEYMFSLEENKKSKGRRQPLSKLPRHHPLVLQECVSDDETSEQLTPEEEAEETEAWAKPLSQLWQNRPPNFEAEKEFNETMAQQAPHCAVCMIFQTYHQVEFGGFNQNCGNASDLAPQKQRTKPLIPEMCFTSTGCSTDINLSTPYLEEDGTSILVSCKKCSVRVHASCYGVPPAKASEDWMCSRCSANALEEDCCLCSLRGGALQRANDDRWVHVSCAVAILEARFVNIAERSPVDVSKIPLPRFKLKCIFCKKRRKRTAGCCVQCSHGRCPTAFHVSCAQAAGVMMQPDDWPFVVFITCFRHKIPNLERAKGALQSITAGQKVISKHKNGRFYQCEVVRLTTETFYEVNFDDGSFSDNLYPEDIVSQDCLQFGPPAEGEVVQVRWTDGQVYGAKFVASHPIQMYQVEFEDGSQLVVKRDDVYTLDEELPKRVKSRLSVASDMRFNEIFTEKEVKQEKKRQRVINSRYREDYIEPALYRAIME
# * = called active by the depositor; ? = inconclusive; / = no result shown; [ ] = dose if it differs, or a comment. Calls come from the whole dose curve; as a rule, active = well fitted curve in the direction sought with a large enough effect; inconclusive = small, poorly fitted or top-dose-only effect, or another doubt; inactive = no such curve, though single readings can be large; an effect the other way counts as inactive or inconclusive. Potency is the fitted concentration of half-maximal effect.
SMILES,G9a block,Sfp inh,HP1b chromo inh,BAZ2B inh,JMJD2A Tudor
COc1cc2[nH]c(=S)n(NC(=O)CC(C)C)c(=O)c2cc1OC,4µM*,?,-2%,?,3.5µM*
Cn1c(=O)c2c(nc(Sc3ccccc3N)n2C)n(C)c1=O,10µM*,-12%,20%,1%,-26%
N#CCCN1CCN(C2=NC(=O)C(=C3CCCCC3)S2)CC1,-1%[59 µM],-7%,12%,4%,-22%
CS(=O)(=O)N(CC(=O)NCc1ccco1)Cc1ccc(Cl)cc1,?,28µM*,20%,-24%,-25%
Cc1cc(C)nc(SC2c3cccc4cccc(c34)C2NS(=O)(=O)c2ccccc2)n1 (centres undefined),2%,15%,28%,-5%,-21%
C[n+]1ccccc1C1CCCC/C1=N\NC(N)=S (centres undefined),16µM*,-6%,?,?,22µM*
COC(=O)c1ccc(CNC(=O)COC(=O)CCN2C(=O)C3CC=CCC3C2=O)cc1 (centres undefined),-31%,/,-18%,11%,-12%
CCCCCN(C(=O)CCC(=O)OCc1cc(C)ccc1C)c1c(N)n(CCCC)c(=O)[nH]c1=O,-16%[0.501 µM],/,-4%,3%,-6%
CCc1ccc(/C=C2/SC(=S)N(CCC(=O)Nc3ccc(C(=O)O)cc3)C2=O)cc1,91%,-29%,/,?,/
Cc1nc2cc(-c3ccccc3)nn2c(C)c1CCC(=O)NCc1ccco1,?,?,18%,-37%,-21%
COC(=O)c1cc(NS(=O)(=O)c2ccc(NCc3cccnc3)c(N)c2)cc(C(=O)OC)c1,35µM*,-3%,37%,-10%,-7%
COc1cccc(CNC(=O)c2cc(Sc3cccc(Cl)c3)nc3ccccc23)c1,23%[59 µM],/,45%,13%,4%
O=C(CCCC(=O)N(c1cccc(F)c1)C(C(=O)NC1CCCC1)c1ccc(O)cc1)Nc1ccccn1 (centres undefined),-26%,12%,3%,-16%,79µM*
CCn1c(C)c(C)c2cc(C(=O)NCCc3cc(OC)c(OC)c(OC)c3)ccc21,?,/,-12%,45µM*,?
Nc1nnc(C(=O)c2ccccc2N)s1,/,/,1%,/,-17%
Cc1ccc(C)c(CSc2nc3ccncc3n2CC(=O)Nc2ccc(N(C)C)cc2)c1,5µM*,/,-9%,?,?
CCCCC/C=C\C[C@@H]1O[C@H]1/C=C/C(O)C/C=C\CCCC(=O)O (some centres undefined),/,5%,/,/,/
CC1=C(C(=O)Nc2cccc(C(F)(F)F)c2)C2(CCCCC2)OC1=O,-6%[59 µM],/,9%,-9%,-18%
CCOc1ccc(-n2c(-c3ccc(Br)cc3)cc3c2CC(C)(C)CC3=O)cc1,?,/,?,10µM*,13µM*
Cc1ccc2c(=O)cc(C(=O)Nc3ccc(S(=O)(=O)Nc4onc(C)c4C)cc3)oc2c1C,-37%[59 µM],/,10%,-34%,56µM*
Cc1[nH]nc2c1C1(C(=O)N(Cc3ccc(Cl)cc3)c3ccccc31)C(C#N)=C(N)O2 (centres undefined),50µM*,-6%,7%,-12%,?
O=C(NCCc1ccc(Cl)cc1)c1ccc(NC2=NC3CS(=O)(=O)CC3S2)cc1 (centres undefined),/,-12%,33%,13%,0%
Cc1ccc(/C=C2\SC(=S)N(c3cccnc3)C2=O)cc1,-18%,-22%,15%,?,-24%
Cc1ccc(NC(=S)N(Cc2ccc(Br)cc2)Cc2ccc(C(=O)O)cc2)cc1C,45µM*,17%,-19%,-28%,-27%
CN(C)S(=O)(=O)NCC1CCCN(Cc2cc3ccccc3s2)C1 (centres undefined),/,/,27%,/,-21%
SMILES,G9a block,Sfp inh,HP1b chromo inh,BAZ2B inh,JMJD2A Tudor
CCN(CC)S(=O)(=O)c1ccc(O)c(NS(=O)(=O)c2ccccc2F)c1,1.4µM*,50µM*,?,-5%,-23%[57.1 µM]
O=C(Nc1nccs1)c1cccnc1Cl,4%,-3%,15%,-2%,-11%
COc1ccc(C(=O)N=S2CCN(C(=O)c3ccc(Cl)cc3)CC2)cc1,25µM*,-2%,75%,-23%,-3%
Cc1sc(N)nc1-c1ccc(Oc2ccccc2)cc1,?,0%,-20%,50µM*,?
O=C(NC(=S)Nc1ccc(CN2CCOCC2)cc1)c1ccc([N+](=O)[O-])cc1,?,50µM*,3%,-36%,-30%
OCc1ccc(-c2ccc(-c3ccc(CO)s3)o2)s1,1.6µM*,-26%,/,/,/
CN1CCc2c(sc3c2C(=O)NC(c2ccccn2)N3)C1 (centres undefined),25µM*,16µM*,36%,45µM*,20µM*
O=C(c1ccc2c(c1)N(Cc1cccc(Cl)c1)C(=O)c1ccccc1S2=O)N1CCC(Cc2ccccc2)CC1 (centres undefined),?,/,35%,0%,-24%
CN(C)c1cccc(NC(=O)c2cccc3ccccc23)c1,32µM*,-3%,50µM*,28µM*,22µM*
Cc1ccc2c(c1)NC(=O)c1cccnc1N2,45µM*,11%,-8%,3%[57.1 µM],-25%
Cc1cc(SCC(=O)NC(=O)c2cccn2C)nc2ccccc12,50µM*,-21%,2%,?,?
CCSc1nnc(NC(=O)C2CCN(S(=O)(=O)c3c(C)c(C)cc(C)c3C)CC2)s1,0%[59 µM],11%,/,-2%,/
O=C(NC1CCCC1)c1ncn[nH]1,20%[59 µM],-7%,45%,45µM*,32µM*
COc1cc(C2NC(C(=O)O)CS2)ccc1OCc1ccccc1C#N (centres undefined),20µM*,18µM*,/,-3%,/
CCN(CC(=O)Nc1ccc(NC(C)=O)cc1)C(=O)CCCSc1nc2ccccc2[nH]1,50µM*,/,9%,9%,-10%
CCOc1ccccc1NC(=O)CSc1nnc(-c2ccco2)n1Cc1ccco1,18µM*,-11%,7%,?,-34%
Nc1ccc2nc(COc3ccccc3)[nH]c2c1,?,-1%,24%,?,-28%
O=C1CC(c2ccco2)CC(O)=C1C=Nc1ccccc1-c1ccccc1 (centres undefined),10%[59 µM],-3%,35%,-11%,-15%
CCc1ccc(NC(=O)CCn2cnc3ccccc3c2=O)cc1,-30%[59 µM],/,-9%[57 µM],-28%,79µM*
CCOC(=O)N1CCN(C(=S)NC(=O)c2cncc(Br)c2)CC1,4µM*,-19%,-11%,-30%,-14%
O=C(O)c1nc(-c2ccccc2)n(-c2ccccc2)n1,?,8%,29%,0%,-13%
COc1ccc(NC(=O)CS(=O)(=O)c2cccc(Cl)c2)cc1,5%,7%,11%,-16%,?
COc1ccc(/C=N/Nc2ccccc2C(=O)O)cc1Cn1cc([N+](=O)[O-])cn1,22µM*,6%,-15%,50µM*,?
Fc1ccccc1CSc1nnnn1-c1ccc2c(c1)OCO2,54%[59 µM],-3%,151%,66%,58%
O=C(CN1C(=O)COc2ccc(S(=O)(=O)N3CCOCC3)cc21)N1CCN(c2ccc(Cl)cc2)CC1,0%[59 µM],/,6%,-21%,-27%
CC1=C/C(=N\OS(=O)(=O)c2ccccc2)C(C(C)C)=CC1=O,8.9µM*,-28%,?,35µM*,?
CN(C1CCCCC1)S(=O)(=O)c1ccc2c(c1)c(=O)c(C(=O)N1CCN(c3ccc(F)cc3)CC1)cn2C,-30%[59 µM],/,18%,/,-16%
O=C(CSc1nnc(-c2ccc3c(c2)OCO3)n1-c1ccccc1)c1ccccc1,-2%[59 µM],5%,17%,-3%,-3%
CCCCn1c(N)c(N(CC(C)C)C(=O)CSC(C)C(=O)Nc2cc(C)on2)c(=O)[nH]c1=O (centres undefined),56µM*,/,40%,10%,-8%
Cc1ccc(C2=Nn3c(COc4ccc(Cl)cc4)nnc3SC2CC(=O)O)cc1 (centres undefined),40µM*,-9%,4%,?,-8%

# Assay outcomes from PubChem.
